Test results reported in PubChem BioAssay AID938 (National Center for Advancing Translational Sciences (NCATS), 2007).
Values joined by “and” are separate entries in the source; they are usually repeats but may differ in a detail not shown here. Equal entries are not always repeated. The campaign covered roughly 73,000 compounds. About 1,800 (2.5%) were called active. Roughly 13% stayed inconclusive and do not appear here. The entries come from a sample that favours actives as a whole. A number with no mark means an inactive call. Calls follow the shape of the dose curve; as a rule, active = well fitted activation curve with a large enough effect; inconclusive = small, poorly fitted or top-dose-only effect; inactive = no such curve, though single readings can be large or run the other way.

Assay: qHTS Assay for Agonists of the Thyroid Stimulating Hormone Receptor: Activators of Intracellular cAMP Concentrations in Parental HEK 293; also: nearly all actives have a fitted effect of over 55% in size; as to activation: % of control where 0% means no effect
Conditions: parental HEK293 CNG cAMP sensor, membrane potential fluorescence; series mostly up to 57.1 µM; activation: at the top concentration
Procedure, shortened: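 Counterscreen for endogenous-receptor signalling: CNG-channel HEK 293 cells report cAMP rise by membrane depolarization. After 60 min dye equilibration with 100 uM RO 20-1724, compounds incubated 30 min before bottom-read fluorescence at 590 nm.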
Potency is read from the fitted curve at half-maximal effect.

Structure (SMILES) | activation | Potency
Cc1cc(NC(=O)Cn2nc(C(F)(F)F)c3c2CCCC3)no1 | -0.746% | 
CCC/C=C(\CCC)C(NC(=O)Cc1ccccc1)c1ccc(C(=O)OC)cc1 (stereo not given) |  | 15.8 µM (active)
Cc1ccc(N2CCN(c3ccc(C)cc3)C2c2ccccn2)cc1 | -3.82% | 
Cc1ccc(C(c2nnnn2C(C)(C)C)N2CCc3ccccc3C2)cc1 (stereo not given) | 10.3% | 
COC(=O)c1ccc(NCC(=O)c2ccccc2)cc1 | 7.18% | 
O=C(c1csnn1)N1CCC2(CC1)CN(c1ncccn1)C2 | 2.09% | 
COc1ccc(C2C(C#N)=C(N)Oc3n[nH]c(C)c32)cc1CN1CCN(c2ccc(F)cc2)CC1 (stereo not given) | -7.97% | 
CCOC(=O)N1CCN(C(=O)c2ccc(CN(c3ccc(C)c(C)c3)S(C)(=O)=O)cc2)CC1 | -9.64% | 
CCOc1ccc(CN(Cc2ccco2)C(c2cccs2)c2nnnn2C(C)(C)C)cc1 (stereo not given) | 21.3% | 
O=C(Nc1c(-c2ccccc2)nc2c(Br)cc(Br)cn12)c1ccco1 |  | 20 µM (active)
COc1cccc([C@H]2Oc3ccc(OC)cc3/C(=N\OCC[C@@H]3C=C[C@H](OC(C)=O)[C@H](COC(C)=O)O3)[C@@H]2O)c1 | 1.81% [at 11.4 µM] | 
CO[C@@H]1COC(=O)C/C=C\[C@H](C)[C@@H](NS(=O)(=O)c2ccc(C)cc2)COC(=O)C/C=C\[C@@H]1C | 2.07% [at 11.4 µM] and 4.9% [at 11.4 µM] | 
COc1ccc(CN2CC(C(=O)NCCN3CCN(c4ccccc4F)CC3)CC2=O)cc1 (stereo not given) | 11.9% | 
CC(Sc1nc2ccccc2c(=O)n1Cc1ccco1)C(=O)c1ccccc1 (stereo not given) |  | 15.8 µM (active)
CC[C@@H]1Cc2cc(O)ccc2C2=C1c1ccc(O)cc1C[C@H]2CC |  | 6.31 µM (active)
NC(=O)COc1ccc2c3c(c(=O)oc2c1)CCCCC3 | -1.24% | 
N[C@@H](C(=O)O)c1ccc(P(=O)(O)O)cc1 | -0.407% | 
Cc1ccnc(N)c1 | 16.3% | 
CCC(c1nnnn1Cc1ccco1)N(Cc1cc2cc(OC)ccc2[nH]c1=O)C1CCCCC1 (stereo not given) |  | 10 µM (active)
Cc1c2c(nc3ccccc13)-c1cccc(=O)n1C2 | -3.79% | 
CC(C)c1ccc2c([Si](C)(C)C)c3c(nc2c1)-c1cccc(=O)n1C3 | 2.88% | 
Cc1ccc(N(CC(O)CN2CCCC2)S(=O)(=O)c2ccccc2)cc1 (stereo not given) | 9.44% [at 11.4 µM] | 

Structure (SMILES) | activation | Potency
COc1ccc(CCNC(=O)CSc2nc(C)nc3c2oc2ccccc23)cc1OC | 0.977% | 
O=C(O)CSCc1nc2ccccc2s1 | 19.3% | 
O=C(CSc1n[nH]c(-c2cccnc2)n1)Nc1ccnc2ccccc12 | 17.3% | 
COc1ccc(-c2c3c(=O)n(C)c(=O)n(C)c3cn2NC(C)=O)cc1 | -1.58% | 
COc1ccc(-c2nnc(SCC(=O)c3ccco3)n2-c2ccccc2)cc1 | 11.6% | 
O=C(c1cc(C(F)(F)F)cc(C(F)(F)F)c1)N1CCC2(CCCN(Cc3ccncc3)C2)CC1 | 20.6% | 
CC(=O)c1cnc(Nc2nc(C)c3cc(C)ccc3n2)nc1C | -1.78% | 
O=C(NCCc1ccc2c(c1)OCCO2)c1cc2ccccc2o1 |  | 25.1 µM (active)
COCCCNC(=O)CCc1nc2cccnc2n1Cc1ccc(OC)cc1 | -5.11% | 
O=S(=O)(NCC1CCCO1)c1ccc2ccccc2c1 (stereo not given) | 28.1% | 
Cc1ccc(S(=O)(=O)NCC(=O)OCC(=O)N2CCc3ccccc32)cc1 | -6.34% | 
Nc1nonc1-c1nc2ccccc2n1Cc1ccc(F)cc1 |  | 20 µM (active)
Cc1ccccc1NC(=O)c1cc(S(=O)(=O)N2CCOCC2)cs1 | -8.26% | 
CCCn1c(C)nc2c(NCCCCN(CC)CC)nc(C)nc21 | 4.8% | 
CCC(C)(C)n1nnnc1C(c1cccs1)N1CCN(c2nc3ccccc3s2)CC1 (stereo not given) |  | 3.16 µM (active)
CC(C)(C)NC(=O)C(c1ccncc1)N(C(=O)CNC(=O)c1ccco1)c1ccc2c(c1)OCO2 (stereo not given) | -1.28% | 
CN(C(=O)c1ccccn1)c1nnc(-c2ccccn2)s1 | -4.34% | 
O=C(Nc1cccnc1)c1ccc2c(c1)OCO2 | 4.06% | 
CC(Sc1nncn1C)C(=O)Nc1ccccc1-c1ccccc1 (stereo not given) | 10.9% | 
COC(=O)[C@@]1(Cc2ccc(F)cc2)[C@@H]2[C@@H](CC(=O)[C@H]2CC(=O)C(=O)N2CCCC2)CN1C(=O)c1ccccc1 | 18.8% | 
CCC(c1nnnn1C1CCCC1)N1CCN(C(=O)c2ccco2)CC1 (stereo not given) | 25.9% | 
COc1ccc(-c2nn3c(-c4ccccc4)nnc3s2)cc1OC | 28.3% | 

Structure (SMILES) | activation | Potency
CC1CN(C(=O)c2ccc3c(c2)OCO3)OC(c2ccccc2)O1 (stereo not given) | 8.54% | 
Cc1ccc2c(c1)c1ncnc(N3CCc4ccccc4C3)c1n2C |  | 25.1 µM (active)
O=C(Nc1nnc(CCc2ccccc2)s1)C1CCCO1 (stereo not given) | -1.9% | 
CCc1ccc(-c2nnn(Cc3nn[nH]n3)n2)cc1 | 16% | 
CC1(C)OC(C(O)(c2ccccc2)c2ccccc2)C(C(O)(c2ccccc2)c2ccccc2)O1 (stereo not given) | 25.8% [at 11.4 µM] | 
CC(C)C(c1nnnn1Cc1ccccc1)N1CCC(C(N)=O)CC1 (stereo not given) | 3.61% | 
CCOC(=O)c1cc2sccc2n1Cc1ccc(C#N)cc1 |  | 15.8 µM (active)
Cc1ccc2nc(S(=O)(=O)O)[nH]c2c1 | 0.944% | 
CCCC(=O)C1=C(N(C)c2ccccc2)CC(C)(C)C(C(=O)OC)C1=O (stereo not given) | 7.86% | 
Cc1cc(C)cc(C#CC2C=CC(Oc3ccc(C4CCCC4)cc3)C(CO)O2)c1 (stereo not given) | 16.7% [at 11.4 µM] | 
NC(=O)CSC1=Nc2ccccc2C2=NC(CCC(=O)NCc3ccc(F)cc3)C(=O)N12 (stereo not given) | 1.88% | 
COc1nc(OC)nc(N(C)CCO)n1 | -0.636% | 
CC1CCCCN1CCCNC(=O)c1ccc(-n2c(=O)c(=O)[nH]c3ccccc32)cc1 (stereo not given) | -4.46% | 
O=C(CSC1=Nc2ccccc2C2=NC(c3ccccc3)C(=O)N12)NCC1CCCO1 (stereo not given) | -0.0353% | 
O=C(c1cc(C(F)(F)F)cc(C(F)(F)F)c1)N1CCC2(CCCN(c3ccccn3)C2)CC1 |  | 25.1 µM (active)
CC1(C)S[C@@H]2[C@@H](NC(=O)[C@@H](N)c3ccccc3)C(=O)N2[C@H]1C(=O)O | -1.13% | 
CNc1cc(-c2c(C)noc2C)ncn1 |  | 3.98 µM (active)
C/C(CCN1CCc2nc(-c3ccccc3)c(-c3ccccc3)cc2C1)=N\O[C@@H](C)c1cn([C@@H]2COC[C@@H]2O)nn1 | 0.56% [at 11.4 µM] | 
CN(Cc1ccco1)c1ncncc1-c1ccoc1 | 11.1% | 
Cc1ccc(-c2nc(CS(=O)CC(=O)N3CCN(c4ncccn4)CC3)c(C)o2)cc1 (stereo not given) | 5.16% | 
COc1ccccc1-c1nc(NCc2cccs2)c2ccccc2n1 |  | 25.1 µM (active)
